Results published in PubChem BioAssay (EPA / NIEHS).
Records with an inconclusive call do not appear. Calls of active or inactive are those of the source. How the source made its calls: active means hit-call score of the fitted dose curve at least 0.9, where 1 is the maximum; inconclusive means response in the unintended direction; inactive means score below 0.9.

What was measured:
[1] = read-out: ABC Transporter (ABCB1), ABCB1 (gene 5243); test: CLD_ABCB1_48hr: CellzDirect (CLD) Gene Expression Assay for ABC Transporter (ABCB1) at 48 hours (AID 2283695);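 on AC50: potency for induction meaning increase of mRNA over DMSO vehicle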
How it was run: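 Primary human hepatocytes from two donor preparations dosed daily on two consecutive days with 0.2% DMSO vehicle. Harvest at 48 h. ABCB1 mRNA quantified by qNPA with chemiluminescence and fitted for gain of signal versus DMSO.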

[2] = read-out: Cytochrome P450 3A4 (Homo sapiens) (UniProt P08684); test: CLD_CYP3A4_48hr: CellzDirect (CLD) Gene Expression Assay for xenobiotic metabolism (CYP3A4) at 48 hours (AID 2283698)
How it was run: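 Primary human hepatocytes from two donor preparations dosed daily for two days with multiple chemical concentrations, 0.2% DMSO vehicle. CYP3A4 mRNA at 48 h by quantitative nuclease protection assay, chemiluminescence, positive fit versus DMSO; cytotoxicity flagged morphologically.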

[3] = read-out: Cytochrome P450 2C19 (Homo sapiens) (UniProt P33261); test: CLD_CYP2C19_48hr: CellzDirect (CLD) Gene Expression Assay for xenobiotic metabolism (CYP2C19) at 48 hours (AID 2283700);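 further: fitted upward so actives raise CYP2C19 mRNA above the 0.2% DMSO vehicle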
How it was run: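 Primary human hepatocytes (two donor preparations) dosed daily for two days, harvested at 48 h; CYP2C19 mRNA induction measured by qNPA chemiluminescence. Gain-of-signal fitted relative to 0.2% DMSO vehicle as baseline.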

[4] = read-out: Broad substrate specificity ATP-binding cassette transporter ABCG2 (Homo sapiens) (UniProt Q9UNQ0); test: CLD_ABCG2_48hr: CellzDirect (CLD) Gene Expression Assay for ABC Transporter (ABCG2) at 48 hours (AID 2283704);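 on AC50: potency for induction of ABCG2 mRNA above the DMSO baseline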
How it was run: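 Primary human hepatocytes from two donors, dosed daily for 2 days, 0.2% DMSO vehicle, several concentrations. ABCG2 mRNA at 48 h by qNPA chemiluminescence, gain fitted versus DMSO; cytotoxicity flagged by morphology.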

[5] = CLD_ACTIN_48hr: CellzDirect (CLD) Gene Expression Assay for Baseline Control (Actin) at 48 hours (AID 2283702)
How it was run: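 Primary human hepatocytes (two donor preparations) dosed daily for two days with ToxCast chemicals at multiple concentrations versus 0.2% DMSO vehicle; harvested at 48 h. Actin mRNA measured as a background control by quantitative nuclease protection assay with chemiluminescence.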

[6] = read-out: Glyceraldehyde-3-phosphate dehydrogenase (Homo sapiens) (UniProt P04406); test: CLD_GAPDH_48hr: CellzDirect (CLD) Gene Expression Assay for Baseline Control (Glyceraldehyde 3-phosphate dehydrogenase) at 48 hours (AID 2283706);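 further: active means higher GAPDH mRNA than DMSO vehicle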
How it was run: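 Primary human hepatocytes dosed daily for two days with fresh chemical at multiple concentrations, 0.2% DMSO vehicle; GAPDH mRNA measured at 48 h by quantitative nuclease protection assay with chemiluminescence, fitted upward relative to DMSO as background control.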

[7] = read-out: glucuronosyltransferase (UGT1A1), UGT1A1 (gene 54658); test: CLD_UGT1A1_24hr: CellzDirect (CLD) Gene Expression Assay for glucuronosyltransferase (UGT1A1) at 24 hours (AID 2283696)
How it was run: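 Primary human hepatocytes from two donor preparations were dosed (0.2% DMSO vehicle) and harvested at 24 h; UGT1A1 mRNA induction was quantified by chemiluminescent qNPA, fitted as gain relative to DMSO.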

[8] = read-out: xenobiotic metabolism (CYP1A1), CYP1A1 (gene 1543); test: CLD_CYP1A1_48hr: CellzDirect (CLD) Gene Expression Assay for xenobiotic metabolism (CYP1A1) at 48 hours (AID 2283705)
How it was run: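 Primary human hepatocytes from two donors dosed daily for two days at multiple concentrations, 0.2% DMSO vehicle; CYP1A1 mRNA induction at 48 h by qNPA chemiluminescence. Cytotoxicity noted by phase-contrast morphology.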

[9] = read-out: xenobiotic metabolism (CYP1A2), CYP1A2 (gene 1544); test: CLD_CYP1A2_48hr: CellzDirect (CLD) Gene Expression Assay for xenobiotic metabolism (CYP1A2) at 48 hours (AID 2283703)
How it was run: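 Primary human hepatocytes from two donor preparations were dosed daily for two days at multiple concentrations in 0.2% DMSO vehicle. CYP1A2 mRNA was measured at 48 hours by chemiluminescent quantitative nuclease protection assay, with gain of signal fitted versus DMSO and cytotoxicity annotated from morphology.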

Chain of Glyceraldehyde-3-phosphate dehydrogenase (Homo sapiens) (P04406 whole entry, looked up): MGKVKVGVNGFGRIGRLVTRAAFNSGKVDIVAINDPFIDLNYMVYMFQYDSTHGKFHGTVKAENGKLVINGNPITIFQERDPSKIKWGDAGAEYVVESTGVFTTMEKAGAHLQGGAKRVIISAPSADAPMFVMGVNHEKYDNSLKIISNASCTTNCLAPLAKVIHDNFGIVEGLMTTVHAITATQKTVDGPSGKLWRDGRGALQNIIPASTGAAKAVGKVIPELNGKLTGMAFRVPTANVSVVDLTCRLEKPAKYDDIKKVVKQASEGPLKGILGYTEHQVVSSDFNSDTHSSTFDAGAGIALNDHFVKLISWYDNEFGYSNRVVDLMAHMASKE
Chain of Cytochrome P450 2C19 (Homo sapiens) (P33261 whole entry, looked up): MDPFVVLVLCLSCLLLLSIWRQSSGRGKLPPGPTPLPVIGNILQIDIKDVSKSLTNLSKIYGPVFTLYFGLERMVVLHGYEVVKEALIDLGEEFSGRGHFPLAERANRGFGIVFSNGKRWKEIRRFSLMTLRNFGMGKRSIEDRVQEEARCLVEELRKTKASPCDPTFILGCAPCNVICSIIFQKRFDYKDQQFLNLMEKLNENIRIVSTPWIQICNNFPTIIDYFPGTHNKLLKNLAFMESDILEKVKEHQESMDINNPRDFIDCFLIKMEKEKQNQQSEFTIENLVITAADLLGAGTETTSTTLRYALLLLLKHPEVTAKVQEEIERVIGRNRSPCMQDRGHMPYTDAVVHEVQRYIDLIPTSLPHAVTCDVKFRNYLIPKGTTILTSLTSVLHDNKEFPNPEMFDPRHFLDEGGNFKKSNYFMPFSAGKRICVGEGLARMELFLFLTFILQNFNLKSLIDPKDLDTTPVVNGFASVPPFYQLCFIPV
Chain of Cytochrome P450 3A4 (Homo sapiens) (P08684 whole entry, looked up): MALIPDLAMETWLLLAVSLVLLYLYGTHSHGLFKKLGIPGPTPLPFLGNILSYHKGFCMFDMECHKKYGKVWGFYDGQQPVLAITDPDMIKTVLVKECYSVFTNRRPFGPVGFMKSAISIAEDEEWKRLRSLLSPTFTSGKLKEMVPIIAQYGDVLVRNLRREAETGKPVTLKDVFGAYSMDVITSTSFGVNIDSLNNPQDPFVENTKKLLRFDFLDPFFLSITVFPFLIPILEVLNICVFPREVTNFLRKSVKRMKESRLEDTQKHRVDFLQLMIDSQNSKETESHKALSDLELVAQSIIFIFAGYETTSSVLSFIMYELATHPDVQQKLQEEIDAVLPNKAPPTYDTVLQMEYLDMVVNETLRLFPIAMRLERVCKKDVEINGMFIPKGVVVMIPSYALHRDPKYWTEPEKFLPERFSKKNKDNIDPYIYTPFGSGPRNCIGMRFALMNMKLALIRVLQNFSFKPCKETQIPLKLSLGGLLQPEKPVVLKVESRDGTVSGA
Chain of Broad substrate specificity ATP-binding cassette transporter ABCG2 (Homo sapiens) (Q9UNQ0 whole entry, looked up): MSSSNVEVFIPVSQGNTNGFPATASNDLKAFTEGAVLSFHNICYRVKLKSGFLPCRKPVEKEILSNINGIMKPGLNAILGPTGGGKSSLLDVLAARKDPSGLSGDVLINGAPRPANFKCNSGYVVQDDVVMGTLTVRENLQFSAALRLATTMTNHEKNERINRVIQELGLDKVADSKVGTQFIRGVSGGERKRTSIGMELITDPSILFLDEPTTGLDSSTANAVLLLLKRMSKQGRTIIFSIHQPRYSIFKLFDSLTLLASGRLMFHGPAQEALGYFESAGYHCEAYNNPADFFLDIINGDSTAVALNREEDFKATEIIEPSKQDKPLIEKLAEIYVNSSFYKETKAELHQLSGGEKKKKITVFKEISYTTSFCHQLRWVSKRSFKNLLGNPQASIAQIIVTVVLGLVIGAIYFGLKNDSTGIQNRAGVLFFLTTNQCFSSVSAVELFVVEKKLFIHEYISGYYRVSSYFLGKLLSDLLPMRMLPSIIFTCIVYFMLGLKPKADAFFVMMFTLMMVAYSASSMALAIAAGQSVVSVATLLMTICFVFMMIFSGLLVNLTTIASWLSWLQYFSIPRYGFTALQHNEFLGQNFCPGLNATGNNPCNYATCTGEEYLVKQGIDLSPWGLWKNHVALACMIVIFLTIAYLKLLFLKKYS

With `CCC(C)Nc1c([N+](=O)[O-])cc(C(C)(C)C)cc1[N+](=O)[O-]` (configuration not stated) the outcome [1] was “inactive”, the AC50 [2] was 2.7 µM (active) and the outcome [3] was “inactive”. For the same compound, the outcome [4] was “inactive”.
With `CCS(=O)(=O)c1cccnc1S(=O)(=O)NC(=O)Nc1nc(OC)cc(OC)n1` the outcome [1] was “inactive”, the AC50 [2] was 20 µM (active) and the outcome [5] was “inactive”. For the same compound, the outcome [4] was “inactive” and the outcome [6] was “inactive”.
In the case of `CCC(C)(NC(=O)c1cc(Cl)c(C)c(Cl)c1)C(=O)CCl` (configuration not stated), the outcome [1] is reported as “inactive”, the AC50 [2] is reported as 2.52 µM (active) and the outcome [5] is reported as “inactive”.
For `CCN(CC)C(=O)SCc1ccc(Cl)cc1`, the outcome [1] was “inactive”, the outcome [7] was “inactive” and the AC50 [2] was 20 µM (active). For the same compound, the outcome [3] was “inactive” and the outcome [5] was “inactive”.
With `C[C@H]1[C@H](c2ccc(Cl)cc2)SC(=O)N1C(=O)NC1CCCCC1` the AC50 [1] was 35.5 µM (active), the AC50 [2] was 1.97 µM (active) and the outcome [3] was “inactive”. The AC50 [4] was 34.8 µM (active).
In the case of `O=S1OCC2C(CO1)C1(Cl)C(Cl)=C(Cl)C2(Cl)C1(Cl)Cl` (configuration not stated), the AC50 [1] is reported as 29.4 µM (active), the AC50 [2] is reported as 9.22 µM (active) and the outcome [3] is reported as “inactive”. The outcome [4] was “inactive”.
In the case of `CCCN(CCC)c1c([N+](=O)[O-])cc(C(F)(F)F)cc1[N+](=O)[O-]`, the outcome [1] is reported as “inactive”, the outcome [7] is reported as “inactive” and the AC50 [2] is reported as 8.57 µM (active).
With `O=[N+]([O-])/N=C1\NCCN1Cc1ccc(Cl)nc1` the outcome [1] was “inactive”, the outcome [2] was “inactive” and the outcome [5] was “inactive”. For the same compound, the outcome [6] was “inactive”.
For `CC(C)(C)C(O)/C(=C\c1ccc(Cl)cc1Cl)n1cncn1` (configuration not stated), the AC50 [1] was 31.3 µM (active), the AC50 [2] was 1.9 µM (active) and the AC50 [4] was 31.5 µM (active).
In the case of `COP(=O)(OC)OC=C(Cl)Cl`, the outcome [1] is reported as “inactive”, the outcome [2] is reported as “inactive” and the outcome [3] is reported as “inactive”. The outcome [5] was “inactive”, the outcome [4] was “inactive” and the outcome [8] was “inactive”. For the same compound, the outcome [6] was “inactive”.
In the case of `CNC(=O)/C=C(\C)OP(=O)(OC)OC`, the outcome [1] is reported as “inactive”, the outcome [7] is reported as “inactive” and the AC50 [2] is reported as 1.9 µM (active). For the same compound, the outcome [3] was “inactive”, the outcome [5] was “inactive” and the outcome [4] was “inactive”. The outcome [6] was “inactive”.
With `CCOC1Oc2ccc(OS(C)(=O)=O)cc2C1(C)C` (configuration not stated) the outcome [1] was “inactive”, the AC50 [2] was 5.87 µM (active) and the outcome [9] was “inactive”. For the same compound, the outcome [4] was “inactive”.
With `COP(=S)(OC)Oc1ccc([N+](=O)[O-])cc1` the outcome [1] was “inactive”, the AC50 [2] was 8.47 µM (active) and the outcome [4] was “inactive”.
In the case of `CC(C)N(C(=O)COc1nnc(C(F)(F)F)s1)c1ccc(F)cc1`, the outcome [1] is reported as “inactive”, the AC50 [2] is reported as 5.1 µM (active) and the outcome [5] is reported as “inactive”. The outcome [4] was “inactive”, the AC50 [8] was 14.2 µM (active) and the outcome [6] was “inactive”.
With `CNC(=O)Oc1ccccc1OC(C)C` the outcome [1] was “inactive”, the AC50 [2] was 3.99 µM (active) and the outcome [3] was “inactive”. For the same compound, the outcome [5] was “inactive” and the outcome [6] was “inactive”.
In the case of `CC1(c2ccc(Oc3ccccc3)cc2)OC(=O)N(Nc2ccccc2)C1=O` (configuration not stated), the outcome [1] is reported as “inactive”, the outcome [2] is reported as “inactive” and the outcome [5] is reported as “inactive”. The outcome [4] was “inactive” and the outcome [6] was “inactive”.
With `CCCN(CCOc1c(Cl)cc(Cl)cc1Cl)C(=O)n1ccnc1` the AC50 [1] was 20 µM (active), the AC50 [2] was 0.432 µM (active) and the AC50 [4] was 35.4 µM (active). For the same compound, the AC50 [8] was 0.458 µM (active) and the outcome [6] was “inactive”.
With `O=S(=O)(O)C(F)(F)C(F)(F)C(F)(F)C(F)(F)C(F)(F)C(F)(F)C(F)(F)C(F)(F)F` the outcome [1] was “inactive”, the outcome [2] was “inactive” and the outcome [5] was “inactive”. For the same compound, the outcome [6] was “inactive”.
With `CCOCN(C(=O)CCl)c1c(C)cccc1CC` the outcome [1] was “inactive”, the AC50 [2] was 2.16 µM (active) and the outcome [5] was “inactive”. For the same compound, the outcome [4] was “inactive”.
In the case of `C#CCN1C(=O)COc2cc(F)c(N3C(=O)C4=C(CCCC4)C3=O)cc21`, the outcome [1] is reported as “inactive”, the AC50 [2] is reported as 4.94 µM (active) and the outcome [3] is reported as “inactive”. For the same compound, the outcome [4] was “inactive”.
In the case of `Cc1[nH]c(=O)n(C(C)(C)C)c(=O)c1Cl`, the outcome [1] is reported as “inactive”, the outcome [7] is reported as “inactive” and the outcome [2] is reported as “inactive”. For the same compound, the outcome [3] was “inactive”, the outcome [5] was “inactive” and the outcome [9] was “inactive”.
In the case of `O=C(O)COc1ccc(Cl)cc1Cl`, the outcome [1] is reported as “inactive”, the outcome [2] is reported as “inactive” and the outcome [3] is reported as “inactive”. The outcome [5] was “inactive”, the outcome [4] was “inactive” and the outcome [6] was “inactive”.
For `Oc1cc(Cl)ccc1Oc1ccc(Cl)cc1Cl`, the outcome [1] was “inactive”, the outcome [2] was “inactive” and the outcome [3] was “inactive”. The outcome [5] was “inactive”, the outcome [4] was “inactive” and the outcome [6] was “inactive”.
